FadD28 FP inh – inhibitors of Mycobacterium tuberculosis FadD28 bisubstrate binding | FadD28 bisubstrate probe binding, fluorescence polarization | inhibition, % at 12.5 µM | 0.22% of 360,000 active; in the data active means inhibition above about 8.5%, passing the limit was not always enough; inconclusive means no clear call, values can overlap the other calls
PrP 5UTR inh – suppresses PrP 5' UTR mRNA reporter expression | 0.35% of 340,000 active | inhibition, % (no concentration beside the values) | cell-based PrP 5' UTR mRNA reporter, plate reader; in the data active means inhibition above about 52%; further: 0 = median of the neutral control wells
Mtb bLac sens – beta-lactam sensitization of Mtb H37Rv | M. tuberculosis H37Rv growth with meropenem, percent inhibition | inhibition, % at 25 µM | 0.27% of 330,000 active; call rule not given here;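 further: growth measured after seven days incubation then overnight dye step; 0% = bacteria only wells and 100% = bacteria with antibiotic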
Vc quorum ag – quorum light induction in luxS cqsA deficient V. cholerae. 0.16% of 350,000 active. activation, % at 18.7 µM. V. cholerae BH1578 lux reporter, luminescence, 6 h; in the data active means activation mostly above about 9.7%, no sharp cut-off; inconclusive means no clear call, values can overlap the other calls; inactive means mostly below about 3.7%
Rv3671c protease – inhibits the M. tuberculosis serine protease Rv3671c | P9WHR9 | inhibition, % at 5.96 µM | 0.048% of 320,000 active | AID 2606; in the data active means inhibition above about 38%;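 further: extracellular domain of Rv3671c used as enzyme; 0% = enzyme with DMSO and 100% = no enzyme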
Target sequence (P9WHR9 whole entry, looked up, the tested form may be a part): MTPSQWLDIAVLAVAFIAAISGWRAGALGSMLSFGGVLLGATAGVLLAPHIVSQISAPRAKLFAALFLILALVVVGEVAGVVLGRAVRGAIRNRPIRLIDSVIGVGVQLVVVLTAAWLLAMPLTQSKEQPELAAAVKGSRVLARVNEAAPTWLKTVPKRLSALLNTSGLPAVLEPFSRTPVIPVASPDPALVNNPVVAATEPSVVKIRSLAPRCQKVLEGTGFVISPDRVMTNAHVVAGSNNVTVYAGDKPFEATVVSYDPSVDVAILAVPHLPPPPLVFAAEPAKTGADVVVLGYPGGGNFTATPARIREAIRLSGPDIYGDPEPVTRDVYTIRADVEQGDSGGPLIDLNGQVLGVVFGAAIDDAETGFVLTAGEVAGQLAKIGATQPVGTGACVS
UGM FP inh – blocks M. tuberculosis UGM enzyme. purified UGM, fluorescence polarization probe displacement. 0.06% of 320,000 active. inhibition, % at 10 µM; in the data active means inhibition above about 10%, passing the limit was not always enough; inconclusive means no clear call, values can overlap the other calls
PrP 5UTR single – prion 5' UTR mRNA inhibition, cherry-pick retest; inhibition, % at 2.5 µM; 48% of 1,100 active; AID 504592; cell-based prion protein 5' UTR reporter, plate reader; shares compounds with PrP 5UTR inh; in the data active means inhibition above about 54%; inconclusive means no clear call, values can overlap the other calls
* = called active by the depositor; i = inactive; ? = inconclusive; . = no result given. A selection: hits, their analogues and other compounds. The true share with any hit is near 0.76%.

SMILES	FadD28 FP inh	PrP 5UTR inh	Mtb bLac sens	Vc quorum ag	Rv3671c protease	UGM FP inh	PrP 5UTR single
CC(C(=O)N1CCOCC1)n1cc([N+](=O)[O-])cn1 (stereo not drawn)	-3	-24	8	0	3	0	.
O=C(NC(=O)c1ccccc1)Nc1ccccn1	-1	75*	-15	0	2	0	76*
CC[C@H](C)NC(=O)CCCCCn1c(=S)[nH]c2c([nH]c3ccc(OC)cc32)c1=O	1	66*	2	1	-10	2	-15
Cc1ccc(CNC(=O)c2ccc(NC(=O)C3=CSCCO3)cc2)cc1	-3	-20	-4	0	-10	-1	.
CCNC(=O)CC1C(=O)N(CC)C(=S)N1NC(=O)c1ccc(Cl)cc1 (stereo not drawn)	-3	-5	6	4	1	-1	.
COc1ccc(Oc2nc(-c3cccnc3)nc3ccccc23)cc1	-1	-5	48	i	-6	0	.
COc1cccc(C(=O)O/N=C(\N)c2ccccn2)c1	-3	52*	-1	i	4	-3	91*
CCCCNS(=O)(=O)c1ccc(NC(=O)Cc2ccc(OC)cc2)cc1	-2	69*	-6	i	0	-2	10
COc1ccc(NC(=O)CSc2nc(C)cs2)c(OC)c1	-4	-10	-8	i	1	-2	.
O=C(Nc1ccccc1C(=O)O)c1ccc(CN2C(=O)c3ccccc3C2=O)cc1	-6	-24	-3	0	-6	-3	.
COc1cccc(C(=O)O/N=C(\N)c2ccccn2)c1OC	-3	52*	4	0	-6	0	?
Cc1ccc(-c2cc3onc(-c4ccccc4)c3c(=O)n2C)cc1	-1	61*	-1	-1	-4	-1	11
CCN(CC)C(=O)Cn1cc(C=C2C(=O)N(C)C(=O)N(C)C2=O)c2ccccc21	2	.	4	i	7	-1	.
O=S(=O)(N1CCOCC1)n1c(Cc2ccccc2)nc2ccccc21	-3	-4	-10	-3	10	-1	.
CCN(CC)CCOC(=O)c1ccc(NC(=O)c2ccc(Cl)c(S(=O)(=O)N3CCCCCC3)c2)cc1	-7	-18	3	-1	-8	1	.
Cc1cn([C@H]2C[C@H](O)[C@@H](CCC(=O)NCCc3c[nH]c4ccccc34)O2)c(=O)[nH]c1=O	-1	59*	.	-2	.	.	-54
CNC(=O)C[C@H]1C(=O)N(CCc2ccccc2)C[C@@H]1Cc1ccccc1	-1	.	.	0	.	.	.
CN1CCN(S(=O)(=O)c2cccc(C#N)c2)C(c2ccccc2)C1 (stereo not drawn)	1	-5	.	-2	.	.	.
O=c1cc(-c2ccc(Cl)c(Cl)c2)[nH][nH]1	2	57*	1	0	-57	-3	-20
O=C1/C(=C\c2ccco2)SC(=S)N1Cc1ccccc1	4	-2	-3	i	0	-1	.
Cc1cc(C(=O)COC(=O)c2nccnc2N)c(C)n1C	-2	-2	-5	0	14	?	.
Fc1cc(F)c(F)c(SCCc2ccncc2)c1F	0	-6	2	0	-2	2	.
O=C(CC1Oc2ccccc2NC1=O)NCCCN1CCN(C2CCCCC2)CC1 (stereo not drawn)	0	70*	-2	i	10	1	-12
CCOc1ccc(OCC(=O)Nc2nccs2)cc1	0	58*	61	-1	5	4	37
C=CCn1c(C)cc(C(=O)CN2C(=O)NC3(CCCc4ccccc43)C2=O)c1C (stereo not drawn)	0	-17	-16	i	-5	-2	.
SMILES	FadD28 FP inh	PrP 5UTR inh	Mtb bLac sens	Vc quorum ag	Rv3671c protease	UGM FP inh	PrP 5UTR single
CCN(C(=O)C(C)N1C(=O)/C(=C/c2ccco2)SC1=S)C1CCS(=O)(=O)C1 (stereo not drawn)	3	10	2	-3	-14	-1	.
S=C(NCc1ccccc1)NCc1cccc(Cl)c1	-3	-10	5	-2	.	0	.
O=C(Nc1ccc(N2CCCCC2)cc1)c1ccccn1	1	93*	-3	0	8	-1	90*
O=C1C=C(c2ccc(O)cc2)C[C@@H](c2ccc3c(c2)OCO3)C1	-7	67*	52	-1	-15	0	2
CCC1(c2ccccc2)NC(=S)N(c2ccc(C)cc2)N1 (stereo not drawn)	-2	76*	50	i	-2	-2	-52
Cc1ccsc1/C=N/NC(=O)c1cccnc1	-1	-3	1	-1	8	-3	.
O=C(Nc1c(Cl)cc2c(c1Cl)Cc1cc([N+](=O)[O-])ccc1-2)C(Cl)Cl	0	82*	.	-1	.	.	-6
CCOC(=O)Nc1nc(-c2ccc(Cl)cc2Cl)cs1	-2	-26	79	0	-9	-3	.
Cc1ccc(C(=O)O/N=C(\N)c2ccccc2)c(Cl)c1	-3	56*	2	-1	-7	0	55*
O=c1c2ccccc2cnn1CCOc1ccccc1	-1	71*	0	-1	-3	-1	70*
Cc1cc(C(=O)COC(=O)c2ccccc2O)c(C)n1CC1CCCO1 (stereo not drawn)	-1	89*	-1	-3	-1	1	90*
COc1ccc(OCc2nnc(SCC(=O)Nc3ccc(C)cc3)o2)cc1	-2	-5	97	0	5	4	.
CC1=N/C(=C\c2ccccc2Cl)C(=O)O1	-2	-7	-5	0	1	0	.
CC(C)(C)OC(=O)C[C@@H]1C/C=C\C[C@H](CC(=O)N(CCO)Cc2ccccc2)C(=O)N[C@H](C(C)(C)C)COC1=O	-1	60*	-4	-1	-6	-2	0
COc1ccc(C(=O)NC(=O)Nc2cc(C)ccn2)cc1	0	61*	9	5	-6	0	64*
Cc1ccccc1-c1nc2cc(Cl)ccc2c(=O)o1	-6	-12	23	i	7	-2	.
CSCCC(NC(=O)COc1ccccc1)C(=O)N(C)Cc1c(F)cccc1Cl (stereo not drawn)	-3	.	.	i	.	.	.
COCCn1c(C)cc(C(=O)COC(=O)c2ccccc2Br)c1C	-4	73*	12	0	-5	-1	71*
COc1ccccc1/C=C1\SC(=S)N(CCC(=O)NCCc2ccc(O)cc2)C1=O	-3	2	-4	0	-21	1	.
CC1=C(C(=O)N2CCOCC2)CC(CC(=O)NC2CC2)C(=O)N1CCC1=CCCCC1 (stereo not drawn)	-4	.	.	.	.	.	.
CC(=O)OC1CC2(O)C3CCC4CC(O)CCC4(C)C3CCC2(C)C1C1=CC(=O)OC1 (stereo not drawn)	-2	86*	.	i	.	.	80*
COc1ccc(OC)c(NC(=O)C2CC(=O)N(Cc3ccco3)C2)c1 (stereo not drawn)	-1	-16	.	i	.	.	.
N/C(=N\OC(=O)c1ccc(Cl)cc1Cl)c1ccccn1	-1	79*	42	i	-1	0	55*
COc1cc(/C=N/O)ccc1OCc1ccc(C(=O)O)cc1	-3	88*	-3	0	-11	-2	91*

Screening results deposited in PubChem by several laboratories.
